Source: PubChem BioAssay (NCATS)
Results filed as inconclusive are left out. Active and inactive are the calls of the source. Calls come from the whole dose curve; as a rule, active = well fitted cell-killing curve with a large enough effect; inconclusive = small, poorly fitted or top-dose-only effect; inactive = flat fitted curve, though single readings scatter.

Test: Identifying Small Molecule Inhibitors of Pancreatic Cancer Stem Cells (A278, Adherent) (AID 1259361);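 note: viability read after 48 h compound exposure; nearly all actives have a fitted effect of over 35% in size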
Conditions: series mostly up to 46.1 µM
Method in brief: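 Viability is scored by CellTiter-Glo luminescence 48 h after dosing, expressed as percent activity against vehicle and no-cell references. Spheroid formats rely on cells cultured 14 days in stem cell media beforehand.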

SMILES	IC50 (viability decrease)
CCN(CC)CCCCNc1nc2cc(Cl)c(Cl)cc2nc1-c1ccc(-c2cccs2)s1	23.5 µM (active)
C[C@@H](O[C@H]1OCCN(Cc2n[nH]c(=O)[nH]2)[C@@H]1c1ccc(F)cc1)c1cc(C(F)(F)F)cc(C(F)(F)F)c1	16.6 µM (active)
OCCn1cc(-c2ccc3c(c2)CCC3=NO)c(-c2ccncc2)n1	16.6 µM (active)
